Assay outcomes: PubChem BioAssay, National Center for Advancing Translational Sciences (NCATS)
GLS inh: blocks human kidney-isoform glutaminase activity; Potency, µM (highest dose often 45.5 µM), for inactives: at the highest dose activity change, negative = inhibition, usual class: inhibitors; 410,000 compounds, 0.21% hits; AID 624170; GLS enzymatic activity, qHTS titration; O94925; note: % is set by controls: 0 for no effect and ±100 for the full control effect
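Compounds were pin-transferred onto hKGA, after which L-glutamine (1 mM solution) and a detection mix of glutamate oxidase, HRP and Amplex Red were added. Initial and 30 min RT fluorescence reads were collected.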
GCN5L2 inh: GCN5L2 (KAT2A) acetyltransferase inhibition; Q92830; GCN5L2 HAT assay, ThioGlo1 CoA-SH fluorescence; Potency, µM (doses to about 58.9 µM), inactives show at the top dose activity change, negative = inhibition, usual class: inhibitors; 390,000 compounds, 0.21% hits; AID 504327; note: % is set by controls: 0 for no effect and ±100 for the full control effect
Target sequence (Q92830 whole entry, looked up): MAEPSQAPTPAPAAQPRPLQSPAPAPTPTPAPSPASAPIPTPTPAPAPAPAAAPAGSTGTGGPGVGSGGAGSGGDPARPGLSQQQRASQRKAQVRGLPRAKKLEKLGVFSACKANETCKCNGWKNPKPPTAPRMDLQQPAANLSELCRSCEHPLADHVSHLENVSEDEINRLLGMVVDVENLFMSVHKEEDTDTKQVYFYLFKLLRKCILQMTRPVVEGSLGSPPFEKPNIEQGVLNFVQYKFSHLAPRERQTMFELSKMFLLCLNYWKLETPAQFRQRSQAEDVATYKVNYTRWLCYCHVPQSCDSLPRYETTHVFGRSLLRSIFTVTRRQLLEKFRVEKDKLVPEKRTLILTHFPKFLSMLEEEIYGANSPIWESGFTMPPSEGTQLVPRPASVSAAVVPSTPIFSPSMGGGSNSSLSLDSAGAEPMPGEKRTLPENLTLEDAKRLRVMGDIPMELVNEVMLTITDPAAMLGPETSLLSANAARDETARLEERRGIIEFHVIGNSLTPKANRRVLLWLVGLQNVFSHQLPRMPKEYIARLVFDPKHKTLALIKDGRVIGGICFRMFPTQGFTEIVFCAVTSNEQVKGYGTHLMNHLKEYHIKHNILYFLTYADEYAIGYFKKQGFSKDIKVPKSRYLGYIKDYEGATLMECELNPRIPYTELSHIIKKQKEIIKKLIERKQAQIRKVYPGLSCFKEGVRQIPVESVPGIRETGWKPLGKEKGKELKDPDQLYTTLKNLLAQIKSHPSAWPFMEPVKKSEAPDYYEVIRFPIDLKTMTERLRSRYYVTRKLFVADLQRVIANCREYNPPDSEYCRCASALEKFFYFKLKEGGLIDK
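Free CoA generated was detected with ThioGlo1 (50uM) fluorescence at Ex340nm/Em540nm, read immediately and after 20 min at room temperature. Enzyme, 20 nM in HEPES pH 7.5 buffer, saw compounds 15 min before adding 75uM H3(1-25) peptide and 70uM acetyl-CoA.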
PKM2 activator: activators of human pyruvate kinase M2 | P14618 | purified PKM2, Kinase-Glo ATP luminescence, activation; response scale: 0% is enzyme alone, no compound | Potency, µM (titrated, usually from 57.5 µM), inactives show at the highest dose activation, usual class: activators | 260,000 compounds, 0.34% hits; note: % is set by controls: 0 for no effect and ±100 for the full control effect; nearly all actives have a fitted effect of over 55% in size
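Purified hPK-M2 (>95%) run at intermediate activity with 0.1 mM ADP and 0.5 mM PEP in 50 mM imidazole pH 7.2, KCl, MgCl2; 1 h room temperature. ATP formed read by Kinase-Glo luminescence; normalized to uninhibited and no-enzyme controls.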
Mito fusion act: mitochondrial division inhibition or fusion activation | S. cerevisiae fusion-defective mutant growth rescue, CellTiterGlo 48 h | Potency, µM (doses to about 46.1 µM), for inactives: at the top dose growth rescue (activation), actives largely listed as activators | 320,000 compounds, 0.23% hits; note: % of control where 0% means no effect; nearly all actives have a fitted effect of over 45% in size
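Temperature-sensitive fusion-defective S. cerevisiae (e.g. fzo1-1, mgm1-5) were grown with compound in YPEG medium (3% ethanol, 3% glycerol) for 48 hours at 37C. Growth rescue was measured as viability by CellTiterGlo luminescence after 10 minutes at ambient.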
PLK1 PBD inh: blocks phosphopeptide binding to human PLK1 polo-box domain; Potency, µM, without a hit: max response, negative = inhibition, actives largely listed as inhibitors; 360,000 compounds, 2.8% hits; Plk1 PBD binding of FITC phosphopeptide, fluorescence polarization; note: series mostly up to about 57 µM; % is set by controls: 0 for no effect and ±100 for the full control effect; nearly all actives have a fitted effect of over 65% in size
VDR inh: vitamin D3 receptor (human) inhibition; VDR-SRC2-3 peptide fluorescence polarization, 2 h; AID 504847; P11473; 400,000 compounds, 0.93% hits; Potency, µM, for the others: max response, negative = inhibition, hits mostly inhibitors; note: % is set by controls: 0 for no effect and ±100 for the full control effect
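Fluorescence polarization assay measuring small-molecule disruption of VDR binding to the coregulator peptide SRC2-3. Compounds were pin-transferred (23 nl) into the reagent mix and incubated 2 h at room temperature before reading.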
An asterisk follows results filed as active; ? = inconclusive; / = not tested or not shown; [ ] = another dose, or the depositor's remark. Rows were chosen to be rich in hits. Some 3.4% of all compounds tested hit in one or more screens of this group. Calls come from the whole dose curve; as a rule, active = well fitted curve in the direction sought with a large enough effect; inconclusive = small, poorly fitted or top-dose-only effect, or another doubt; inactive = no such curve, though single readings can be large; an effect the other way counts as inactive or inconclusive. Potency is the fitted concentration of half-maximal effect.

SMILES	GLS inh	GCN5L2 inh	PKM2 activator	Mito fusion act	PLK1 PBD inh	VDR inh
CC(=O)Nc1cc(-c2ccccc2CN(C)C)cn2c(-c3ccc(C(C)=O)cc3)cnc12	10%	/	/	/	-3%	/
CCCn1c2ccc(C)cc2c2n[nH]c(=S)nc21	2%	27%	/	-12%	27µM*	-15%
Cc1ccc(CN2CCC2(C)C(=O)NC(C)C)cc1 (stereo not drawn)	-15%	/	/	/	-13%	/
Cc1ccc2ccccc2c1C(O)c1ncc(-c2ccc(F)cc2)[nH]1 (stereo not drawn)	-8%	/	/	/	-14%	/
Clc1nssc1=Nc1ccccc1	?	4µM*	13%	12%	2.4µM*	45µM*
CCOC(=O)c1sc(=S)n(CC)c1N	6%	-6%	9%	1%	-20%	6%
O=c1cnc2cncnc2n1Cc1ccccc1	/	-5%	/	/	/	-17%
CS(=O)c1ccccc1-c1nc(-c2cccc(Cl)c2)no1 (stereo not drawn)	-3%	-5%	-1%	-6%	27µM*	-9%
CSc1ccc(S(=O)(=O)N2CCC(C(=O)NCc3ccco3)CC2)cc1	2%	-11%	10µM*	19%	-7%	5%
O=C(O[C@@H]1OC2COC(=O)c3cc(O)c(O)c(O)c3-c3c(cc(O)c(O)c3O)C(=O)O[C@@H]([C@H]1O)[C@@H]2O)c1cc(O)c(O)c(O)c1	28%	?	9%	0%	9.5µM*	-17%
CC(C)C[C@@H](NC(=O)[C@@H](COC(C)(C)C)NC(=O)[C@H](Cc1ccc(O)cc1)NC(=O)[C@@H](CO)NC(=O)[C@@H](Cc1c[nH]c2ccccc12)NC(=O)[C@@H](Cc1cnc[nH]1)NC(=O)[C@@H]1CCC(=O)N1)C(=O)N[C@H](CCCN=C(N)N)C(=O)N1CCC[C@H]1C(=O)NNC(N)=O	39%	/	/	/	/	/
COc1cc(/C=C(\C#N)C(=O)Nc2ccc(C(=O)O)cc2)ccc1OC(=O)c1cccc(F)c1	16%	?	-1%[11.5 µM]	-1%	24µM*	?
O=C1CCCC(=NCc2ccco2)C1	-1%	0%	1%	0%	-9%	-11%
O=C(Nc1cccnc1)c1cc(-c2ccc(Cl)c(Cl)c2)on1	-8%	-12%	0%	7%	0%	-6%
COc1ccc(CN(Cc2cc3cccc(C)c3[nH]c2=O)C(=O)N(C)C)cc1	-8%	-5%	3%	-3%	-5%	5%
CC(C)(C)c1ccc(-c2nnc3sc(-c4ccccn4)nn23)cc1	-2%	-15%	-14%	6%	21µM*	?
O=C(CSc1nc2ccccc2s1)Nc1cc(S(=O)(=O)N2CCOCC2)ccc1O	16%	4%	-18%	8%	11µM*	?
Cc1cccc(NC(=O)CSc2ncnc3sc(C)c(C)c23)n1	-5%	-16%	/	-8%	-15%	30%
CC[C@@]1(O)C(=O)OCc2c1cc1n(c2=O)Cc2cc3c(CN(C)C)c(O)ccc3nc2-1	17%	?	/	/	6µM*	-5%
CSc1ccc(CN2CCC(C)(Oc3ccc(C(C)=O)cc3)C2)cc1 (stereo not drawn)	8%	/	/	/	-2%	/
O=C(Nc1ccc(Cl)c(Cl)c1)Nc1cc(S(=O)(=O)N2CCOCC2)ccc1N1CCCC1	11%	-10%	-4%	-2%	17µM*	-11%
CCN(C(=O)c1coc(=O)c2ccccc12)c1ccccc1C	-2%	-9%	/	/	/	-3%
CC(C)C(=O)Nc1cc(S(=O)(=O)N2CCOCC2)ccc1N1CCCCC1	?	-3%	/	/	24µM*	71µM*
Cc1ccc(-n2nc3c(c2NC(=O)c2cccs2)CS(=O)(=O)C3)cc1	12%	-4%	4%	-1%	-18%	1%
Clc1ccc(-c2nnc(-c3ccc(Br)cc3)c(N3CCSCC3)n2)cc1	-8%	2%	-5%	3%	0%	18%
SMILES	GLS inh	GCN5L2 inh	PKM2 activator	Mito fusion act	PLK1 PBD inh	VDR inh
COc1ccc(NS(=O)(=O)c2ccc(NC(=O)c3ccc(Br)cc3)cc2)nn1	-8%	-10%	7%	0%	-5%	6%
Oc1ccc(/C=N/NC(=S)Nc2cccnc2)cc1O	5µM*	-6%	-6%	-9%	-28%	6%
CC1(C(=O)Nc2ccc3c(c2)OCCO3)CSCC(=O)N1Cc1ccco1 (stereo not drawn)	/	/	/	/	3%	/
CCCC(=O)Nc1ccc(NC(=O)Cc2ccccc2)cn1	-2%	3%	-2%	0%	-7%	8%
Cc1[nH]c2ccccc2c1/C=N/NC(=O)CCC(=O)NCc1ccccc1	?	-6%	-6%	-2%	12µM*	-21%
COC(=O)c1c(C)[nH]c(C(=O)CSc2ncnc3sc(-c4ccccc4)cc23)c1C	9%	1%	-2%	-5%	-6%	-1%
Cc1ccc(C(=O)Nc2sc(C)c(C)c2C(=O)c2ccccc2)cc1	-19%	2%	-5%	9%	3µM*	45µM*
COc1cc(CNc2ccc(N3CCCC3)cc2)ccc1OCc1ccccc1F	2%	-2%	-16%	8%	-15%	79µM*
CCCCNC(=O)c1ccc(CS(=O)(=O)c2ccccc2OC)o1	-2%	4%	/	5%	3%	-7%
O=C(O)c1ccc(CSCc2ccccc2Cl)o1	14%	9%	/	20%	21µM*	?
COc1ccc(N(CC(=O)N/N=C/c2ccc(F)cc2)S(=O)(=O)c2ccccc2)cc1	-5%	-8%	/	-7%	10%	8%
O=C(O)CC(NS(=O)(=O)c1ccc(Cl)s1)c1ccccc1 (stereo not drawn)	18%	-29%	/	/	/	-5%
CCS(=O)(=O)N1Cc2ccccc2CC1C(=O)NCc1cccc(OC)c1 (stereo not drawn)	-2%	-4%	3%	1%	-2%	-3%
COc1ccc(CCNc2oc(COc3ccccc3Cl)nc2C#N)cc1OC	2%	-10%	15%	23%	5%	-2%
O=C(c1ccco1)N1CCN(C(=O)c2cc(-c3ccccn3)nc3ccccc23)CC1	6%	-2%	20µM*	-1%	-7%	-16%
CC(=O)O[C@H](C)OC(=O)[C@@H](C)c1ccc(-c2ccccc2)c(F)c1	-8%	/	/	/	/	/
COc1ccc(CC(=O)Nc2cc(S(=O)(=O)N3CCOCC3)ccc2N2CCOCC2)cc1OC	-1%	/	/	/	-6%	-15%
CCOc1ccc2nc(NC(=S)NCc3ccccc3)sc2c1	-2%	-5%	3%	-6%	27µM*	?
O=C(CSc1ccc(Cl)cc1)NC(=O)c1ccccc1	4%	6%	/	-5%	12µM*	-21%
NC(=S)NNc1ccnc2cc(Cl)ccc12	6.3µM*	-28%	0%	-2%	21µM*	-15%
COCC(=O)N1CCC2(CC1)CCN(c1ccc(-c3ccccc3)cc1)CC2	/	-5%	/	/	/	-9%
